An excerpt weighted towards active compounds, which were near 11% of everything screened.
L3MBTL1 block: L3MBTL1 (human) inhibition; Q9Y468; AlphaScreen L3MBTL1–H3K9me1 peptide binding; Potency, µM (highest dose often 57.1 µM), for inactives: at the top dose activity, negative = inhibition, actives largely listed as inhibitors; actives 0.66% (n = 230,000); note: % is set by controls: 0 for no effect and ±100 for the full control effect; nearly all actives have a fitted effect of over 60% in size
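Read-out is AlphaScreen signal from streptavidin donor and nickel chelate acceptor beads (10 ug/mL final each) bridging L3MBTL1 (50 nM) and biotinylated K9-monomethylated H3(1-15) peptide (75 nM), after 30 min compound exposure at room temperature.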
HP1b binding inh: inhibitors of HP1-beta chromodomain binding to methylated histone tails; AlphaScreen HP1-beta / biotin-H3K9me3 peptide binding; Potency, µM (doses to about 114 µM), for inactives: top-dose activity change, negative = inhibition, usual class: inhibitors; actives 0.56% (n = 390,000); note: nearly all actives have a fitted effect of over 70% in size
Target sequence (P83916 whole entry, looked up): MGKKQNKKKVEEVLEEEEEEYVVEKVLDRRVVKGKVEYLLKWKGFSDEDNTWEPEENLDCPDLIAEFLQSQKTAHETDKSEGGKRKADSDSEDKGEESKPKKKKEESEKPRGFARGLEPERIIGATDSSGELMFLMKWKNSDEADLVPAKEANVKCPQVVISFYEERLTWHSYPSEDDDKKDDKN
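Compound inhibition of the preformed complex between 50 nM HP1-beta and 50 nM biotinylated H3K9me3 peptide was read by AlphaScreen. Buffer was PBS pH 7.4 with 0.01% Tween-20. Incubations ran 30 min at room temperature, with 10 ug/mL donor/acceptor beads.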
G9a block: G9a (human) methyltransferase inhibition | Potency, µM (titrated, usually from 102 µM), for the others: at the highest dose activity, negative = inhibition, actives largely listed as inhibitors | actives 8.8% (n = 350,000) | G9a H3K9 monomethylation, AlphaScreen, 2 h | Q96KQ7 | AID 504332; note: % is set by controls: 0 for no effect and ±100 for the full control effect; nearly all actives have a fitted effect of over 75% in size
Target sequence (Q96KQ7 913-1193 limits assumed): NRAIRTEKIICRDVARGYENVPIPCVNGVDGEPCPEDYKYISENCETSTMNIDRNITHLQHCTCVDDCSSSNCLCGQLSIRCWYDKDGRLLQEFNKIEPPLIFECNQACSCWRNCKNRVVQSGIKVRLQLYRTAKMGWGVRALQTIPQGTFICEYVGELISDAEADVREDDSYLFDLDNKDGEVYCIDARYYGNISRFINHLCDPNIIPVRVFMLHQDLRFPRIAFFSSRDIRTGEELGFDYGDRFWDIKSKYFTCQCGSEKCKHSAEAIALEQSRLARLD
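G9a (20 nM) preincubated 15 min RT with compounds, then 500 nM biotinylated H3K9 peptide and 20 uM SAM added; 2 h RT reaction. Monomethyl-H3K9 product detected by AlphaScreen with anti-H3K9me1 antibody, streptavidin donor and anti-rabbit IgG acceptor beads.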
BAZ2B inh: inhibitors of human BAZ2B bromodomain. Q9UIF8. AID 504333. AlphaScreen BAZ2B-H3K14Ac peptide displacement. actives 4.4% (n = 360,000). Potency, µM (titrated, usually from 114 µM), inactives show at the highest dose activity change, negative = inhibition, usual class: inhibitors; note: % is set by controls: 0 for no effect and ±100 for the full control effect; nearly all actives have a fitted effect of over 60% in size
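AlphaScreen displacement: compounds (up to 110uM) incubated 30 min at room temperature with a preformed 50 nM BAZ2B/50 nM biotinylated H3K14Ac peptide complex in PBS pH 7.4 with Tween-20. Donor and acceptor beads at 10 ug/mL final added, 20 min light-protected before reading.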
JMJD2A Tudor: inhibitors of human JMJD2A Tudor domain | O75164 | Potency, µM (top dose mostly 114 µM), for the others: at the highest dose activity change, negative = inhibition, hits mostly inhibitors | actives 4.4% (n = 390,000) | AlphaScreen JMJD2A-Tudor / H3K4me3 peptide binding | AID 504339; note: % is set by controls: 0 for no effect and ±100 for the full control effect; nearly all actives have a fitted effect of over 50% in size
* = called active by the depositor; [ ] = remark or other dose. Calls come from the whole dose curve; as a rule, active = well fitted inhibition curve with a large enough effect; inconclusive = small, poorly fitted or top-dose-only effect; inactive = no such curve, though single readings can be large or run the other way. Potency is the fitted concentration of half-maximal effect.

Results for CONC(=O)C[C@@H](C#N)NC(=O)[C@@H]1CCCN1C(=O)[C@@H](NC(=O)c1ccc(N)c(Cl)c1)C(C)(C)C ?
JMJD2A Tudor: -26%

What do the screens show for `O=C(c1ccc(-c2cccc(C(F)(F)F)c2)o1)N1CCCCCCC1`?
L3MBTL1 block: 2%; HP1b binding inh: -9%; G9a block: 50µM*; BAZ2B inh: -9%; JMJD2A Tudor: 19%

How did CCOC(=O)c1cnc2c(C)cc(C)cc2c1NCCCN1CCOCC1 do in these assays?
L3MBTL1 block: 3%; HP1b binding inh: 23%; G9a block: 21%[59 µM]; BAZ2B inh: -1%; JMJD2A Tudor: -8%

Results for CCc1nc2oc(C(=O)c3ccccc3)c(N)c2c2c1COC(C)(C)C2 ?
L3MBTL1 block: 4%; HP1b binding inh: 43%; G9a block: inconclusive; JMJD2A Tudor: 2%

How did O=[N+]([O-])c1cccc(N=Nc2ccc(O)cc2O)c1 do in these assays?
HP1b binding inh: -12%[57 µM]; JMJD2A Tudor: inconclusive

How did O=S(=O)(c1ccc(Cl)cc1)c1nc(-c2cccs2)oc1SCc1ccc(F)cc1 do in these assays?
HP1b binding inh: 30%; G9a block: inconclusive; BAZ2B inh: -1%; JMJD2A Tudor: -1%

What do the screens show for `Cc1ccccc1CN1CCN(CC2CC3C=CC2C3)CC1` (centres undefined)?
HP1b binding inh: inconclusive; G9a block: 3.2µM*; BAZ2B inh: 22µM*; JMJD2A Tudor: 5.6µM*

What do the screens show for `Cc1ccc(-n2c(-c3ccncc3)n[nH]c2=S)c(C)c1`?
L3MBTL1 block: 0%; HP1b binding inh: 32%; BAZ2B inh: -14%; JMJD2A Tudor: 18µM*

How did CCN(CC)c1ccc(/C=C(\C#N)C(N)=O)cc1 do in these assays?
L3MBTL1 block: 0%; HP1b binding inh: 13%; G9a block: 14%; BAZ2B inh: -25%; JMJD2A Tudor: 1%

What do the screens show for `FC(F)(F)c1ccccc1NC(=S)Nn1cnnc1`?
HP1b binding inh: inconclusive; G9a block: 7.1µM*; BAZ2B inh: -17%; JMJD2A Tudor: -29%

What do the screens show for `CCN(c1cc(C)cc(C)c1)S(=O)(=O)c1nnc(NC(=O)c2cccc(F)c2)s1`?
HP1b binding inh: 34%; G9a block: -7%[59 µM]; BAZ2B inh: -19%; JMJD2A Tudor: -12%

What do the screens show for `COc1ccc(C2Nc3ccccc3C(=O)N2C2CCCC2)cc1COc1ccc(NC(C)=O)cc1` (centres undefined)?
JMJD2A Tudor: 50µM*

How did CCOC(=O)C1CCCCN1Cc1ccc(OC)c(OC)c1 (centres undefined) do in these assays?
L3MBTL1 block: 5%; HP1b binding inh: inconclusive; G9a block: 32µM*; BAZ2B inh: 56µM*; JMJD2A Tudor: 20µM*

What do the screens show for `O=C(COc1ccccc1F)Nc1ccccc1OCc1cc(=O)n2ccccc2n1`?
HP1b binding inh: 14%[57 µM]; G9a block: 7%[59 µM]; BAZ2B inh: 0%; JMJD2A Tudor: -7%

What do the screens show for `FC(F)(F)c1ccccc1-c1nc(NCc2cccnc2)c2ccccc2n1`?
G9a block: -2%[0.501 µM]

How did CCN(CC)C(=O)Cn1nnc(-c2ccc(C)o2)n1 do in these assays?
L3MBTL1 block: 5%; HP1b binding inh: 40%; G9a block: 4µM*; BAZ2B inh: -6%; JMJD2A Tudor: -11%

How did O=C(CN1C(=O)NC2(CCCC2)C1=O)NCc1ccc(Cl)cc1 do in these assays?
L3MBTL1 block: 10%; HP1b binding inh: 19%; JMJD2A Tudor: -12%

What do the screens show for `CC1CCCC(NCC(O)COC(c2ccc(F)cc2)c2ccc(F)cc2)C1C` (centres undefined)?
L3MBTL1 block: 12%; HP1b binding inh: inconclusive; G9a block: 8.9µM*; BAZ2B inh: inconclusive; JMJD2A Tudor: 1µM*

How did C=CCn1c(O)c(C=Nc2ccccc2)sc1=S do in these assays?
L3MBTL1 block: 2%; HP1b binding inh: 35%; G9a block: 50µM*; BAZ2B inh: -18%; JMJD2A Tudor: -12%

How did O=C(COC(=O)c1ccc(Br)o1)Nc1ccc(N2CCOCC2)cc1 do in these assays?
L3MBTL1 block: -11%; HP1b binding inh: 14%; G9a block: 22µM*; BAZ2B inh: -4%; JMJD2A Tudor: -22%

What do the screens show for `CCC1Nc2ccccc2-c2nnc(SC)nc2O1` (centres undefined)?
HP1b binding inh: 25%; G9a block: inconclusive; BAZ2B inh: -30%; JMJD2A Tudor: -9%

Results for COC(=O)c1ccc(NC(=O)CCn2cccn2)cc1 ?
HP1b binding inh: 43%; G9a block: 9%[59 µM]; BAZ2B inh: 2%; JMJD2A Tudor: 2%

What do the screens show for `Clc1cccc(CNc2cc(-c3ccccc3)nc3nncn23)c1`?
HP1b binding inh: 37%; G9a block: 5%[59 µM]; BAZ2B inh: 3%; JMJD2A Tudor: -1%

How did CC(C)(C)C1CCc2c(sc(NC(=O)c3cc(C4CC4)on3)c2C#N)C1 (centres undefined) do in these assays?
L3MBTL1 block: 3%; HP1b binding inh: 11%; G9a block: 79µM*; BAZ2B inh: -3%; JMJD2A Tudor: -22%

What do the screens show for `COc1ccc(C2CC(=O)c3cc(-c4nc(-c5cccc([N+](=O)[O-])c5)cs4)c(=O)n(-c4cccc(C)c4)c3C2)cc1` (centres undefined)?
HP1b binding inh: 20%; G9a block: 16µM*; BAZ2B inh: -19%; JMJD2A Tudor: -25%

Results for Cc1cc(C)n(CC(O)Cn2c(C)c(C)c3ccccc32)n1 (centres undefined) ?
HP1b binding inh: inconclusive; G9a block: 13µM*; BAZ2B inh: 35µM*; JMJD2A Tudor: 3.5µM*

What do the screens show for `Cc1cccc(C)c1-n1ncc(C(=O)N2CCN(c3ccccc3)CC2)c1C1CCN(C(=O)OC(C)(C)C)CC1`?
HP1b binding inh: 9%; G9a block: -36%[59 µM]; BAZ2B inh: -7%[57.1 µM]; JMJD2A Tudor: -32%

What do the screens show for `COc1ccccc1N1CCN(/N=C\c2sccc2C)CC1`?
HP1b binding inh: -25%; G9a block: 16µM*; BAZ2B inh: 13µM*; JMJD2A Tudor: inconclusive

Results for CC1CCC(C(=O)NC(C(=O)OCC(=O)c2ccc(Br)cc2)C(C)C)CC1 (centres undefined) ?
HP1b binding inh: 49%; G9a block: 8%[59 µM]; BAZ2B inh: 1%; JMJD2A Tudor: -2%

Results for COC(=O)c1ccc(CN2CCc3ccccc32)cc1 ?
L3MBTL1 block: -3%; HP1b binding inh: -19%; BAZ2B inh: inconclusive; JMJD2A Tudor: 40µM*

Results for CCc1ccccc1-n1c(-c2ccncc2)n[nH]c1=S ?
L3MBTL1 block: 22%; HP1b binding inh: 28%; G9a block: 5.6µM*; BAZ2B inh: 0%; JMJD2A Tudor: 10µM*

Bioassay records from PubChem BioAssay.
